Assay results: ChEMBL document CHEMBL3988442, “University of Dundee, Small-Polar-MMV Screening Library” (2021)
The campaign covered roughly 48,000 compounds. About 13,000 (27%) showed an effect of 50% or more. The list shows a part of the results.

test system: Wolbachia pipientis; experiment: Anti-Wolbachia Cell-Based Screen; format: functional; set-up: scale not given: in the data most compounds retested in dose-response had high values; conditions: 5 µM

Compound	Percent Effect
COc1ccc2c(ccn2CCC(=O)Nc2n[nH]c(CC(C)C)n2)c1	106.4%
COc1cc(CN2CCC3(CC(Nc4ccncn4)C3)C2)cc(OC)c1 (stereo unspecified)	125.9%
Cc1nnc2n1CCN(C(C(=O)NC1CC1)c1ccccc1)C2 (stereo unspecified)	-4.736%
CN1CCCC2(CC1)CCN(C(=O)CCc1ccccc1O)CC2	-5.541%
CC1COCCN1Cc1nc(-c2ccsc2)no1 (stereo unspecified)	130%
CC(=O)Cn1cc(C#N)c(=O)c2cc(Br)ccc21	-39.25%
O=C(CC1CCCC1)N1C[C@@H]2CN(Cc3ccoc3)CCO[C@@H]2C1	-9.792%
Cc1ccc(CN(C)C(=O)CNC(C)(C)c2noc(C(C)(C)C)n2)o1	94%
CN1CCN(C(=O)c2cccc(CN3CCOCC3)c2)CC1	132.9%
CN(C)[C@@H]1CCN(S(=O)(=O)C2CC2)[C@H]1Cc1ccccc1.O=C(O)C(F)(F)F	106%
COc1ccc(CN2C[C@@H](O)[C@](O)(CNC(=O)c3ccccn3)C2)cc1	112%
Cc1cc(C)nc(NCc2nnc3n2CCCCC3)n1	-1.015%
CN1CCC(c2cccc(C(=O)N(C)C)n2)CC1	118.3%
CN1C[C@@H](C(=O)NC(C)(C)C)[C@@]2(CCc3ccccc3C(=O)N2)C1	141.5%
Cc1cc(Nc2cnccn2)cc(C2CCCNC2)n1 (stereo unspecified)	90.08%
OCC1(Cc2ccc(F)cc2F)CCCN(Cc2ccncc2)C1 (stereo unspecified)	-2.33%
CN(C1CCCCC1)S(=O)(=O)NC1CCN(c2ncccn2)CC1	-8.607%
CCN(CC)c1ncccc1CNC(=O)c1cnn(CC)c1	-6.3%
Cc1ccc(N2CCCc3sc(C(=O)NCc4ccc(C)o4)nc32)nn1	-0.9915%
Cn1cccc1CN1CCc2ncnc(-c3cccnc3)c2CC1	88.44%
COCc1cc(N(C)Cc2c(C)nn(C)c2C)n2nccc2n1	12.12%
COCCN(C)C[C@@H]1CCC[C@@H]2CN(Cc3ccc(OC)nc3)C[C@@H]21.O=C(O)C(F)(F)F.O=C(O)C(F)(F)F	8.299%
Cc1ccc(CN2CCC3(CC2)COCCN3S(C)(=O)=O)o1.O=C(O)C(F)(F)F	105%

Compound	Percent Effect
Cn1cc(C(=O)Nc2cccc(Oc3ccncc3)c2)ccc1=O	-26.42%
O=C(C1CCC2(CCN(c3nncs3)CC2)C1)N1CCCC1 (stereo unspecified)	-10.32%
CC(=O)c1ccc(C(=O)N(C)Cc2nc(-c3ccccn3)no2)s1	-11.07%
O=c1[nH]nc2c(S(=O)(=O)N3CCCC3)cccn12	132.4%
COc1ccnc(N2CCC3(CC2)[C@H](O)C[C@@H]3OCCN(C)C)n1	-4.525%
CN(C)CC1CN(Cc2ccsc2)Cc2nccn2C1.O=C(O)C(F)(F)F.O=C(O)C(F)(F)F (stereo unspecified)	-11.98%
Cc1ccc(CN2Cc3ccccc3O[C@]3(CC[C@H](CO)CC3)C2)o1.Cl	111.4%
Cc1cccc(CN2CCOC3(CCCN(CC(=O)N(C)C)C3)C2)n1.O=C(O)C(F)(F)F.O=C(O)C(F)(F)F (stereo unspecified)	7.418%
COc1cccc(COCC(=O)N2CCCC(n3ccnc3)C2)c1 (stereo unspecified)	-0.4033%
Cc1ccc(F)cc1-n1c(COC(C)C)n[nH]c1=O	6.19%
CC1=C(C(=O)NCCc2n[nH]c3c2CCCC3)C(C)NC(=O)N1 (stereo unspecified)	140.8%
Cc1cc(C)n(CC2CN(CC(=O)N3CCC3)CCO2)n1 (stereo unspecified)	107.3%
Cc1nc(C)n(CC2CCCN(Cc3ccccc3C#N)C2)n1 (stereo unspecified)	99.33%
Cc1nc(-c2ccsc2)sc1C(=O)N1CCn2c(C)nnc2C1	-8.635%
O=c1oc(-c2cccs2)nn1CC1(O)CCCCC1	-6.599%
CN1CCN(c2ncc3c(c2C(=O)O)CCN(C2CCOC2)C3)CC1.O=C(O)C(F)(F)F.O=C(O)C(F)(F)F (stereo unspecified)	2.308%
Cc1ccc(N2CCC(NCc3cnc(C4CCC4)s3)CC2)nc1	10.22%
Cc1cc(C(=O)NCC2CCCO2)c(C)n1-c1cccnc1 (stereo unspecified)	-0.4746%
COc1cccc(NC(=O)N(CCC(F)(F)F)C[C@H](O)CO)c1	-14.76%
O=C(c1ccccc1)C1CCN(Cc2cc3c(cc2O)CCC3)CC1	-3.001%
CN(CCC1CCOCC1)C(=O)C1CCC(=O)N(Cc2ccccn2)C1 (stereo unspecified)	12.01%
CC(=O)N1CCCN(c2nccc(-c3c(C)nn(C)c3C)n2)CC1	41.92%
CC1CCN(CC(O)CNc2ccccn2)CC1 (stereo unspecified)	-1.4%

Compound	Percent Effect
CC(C)CNC(=O)CN(CC(=O)NCC(C)C)S(C)(=O)=O	89.59%
COCc1nc2nc(O)c3c(n2n1)NC(=O)CC3c1ccccc1Cl (stereo unspecified)	-6.394%
CCNc1cc2c(nn1)CCN(C(=O)c1cc3c(s1)CCOC3)C2	6.196%
Cc1nn(CC(C)C)c(N(C)C)c1CNCc1cc2ccccc2[nH]1	5.6%
CNc1cncc(C2CCCN2Cc2ccnc(N3CCCC3)n2)n1 (stereo unspecified)	113.8%
CCN(CC)S(=O)(=O)c1ccc(CNC(=O)c2cc(C)on2)cc1	15.58%
O=C(CCN1CCC(c2cc3ccccc3[nH]2)CC1)N1CCOCC1	-13.23%
COc1nc(C)ccc1CNC(=O)NC(C)(C)c1ncc(C)s1	40.1%
CCOC(=O)C(CO)NC(=O)CCc1cccc(OC2CCCC2)c1 (stereo unspecified)	-6.497%
CCC1CN(C(=O)c2cccc(O)c2)CCC(=O)N1Cc1ccccc1 (stereo unspecified)	8.552%
CC(C)C(C)N(C(=O)Cn1nc2n(c1=O)CCCCC2)C1CC1 (stereo unspecified)	119.1%
CN(Cc1cc[nH]n1)C(=O)c1cccc(CCC(C)(C)O)c1	-7.029%
Cc1nc(C)n(CC(C)C(=O)N2CCC(N3CCC(O)CC3)CC2)n1 (stereo unspecified)	-19.51%
CC(C)(C)c1n[nH]c(C2CN(CCNC3CCCCC3)CCO2)n1 (stereo unspecified)	-7.813%
Cc1cnn(CCNCc2cc(=O)n3cc(Cl)ccc3n2)c1	-2.605%
CC(C)CNC(=O)C1=NOC2(CCN(Cc3cccc(C#N)c3)C2)C1 (stereo unspecified)	102.8%
CCN(CC1CCOC1)C(=O)c1cccnc1N1CCOCC1 (stereo unspecified)	-1.739%
CC(C)Oc1ccc(CN2CCCC(N3CCOCC3)C2)cc1CO (stereo unspecified)	-0.1551%
O=C1CCC(c2nc(C3CCN(C(=O)Cc4cccs4)CC3)no2)N1 (stereo unspecified)	131.4%
c1ccc(-c2noc(CN3CCC(c4ccn[nH]4)CC3)n2)cc1	3.848%
Cc1ncc(CNCC(=O)NCC(F)(F)F)n1-c1ccccc1	-11.81%
CSCCCn1ccnc1-c1cccc(C#N)c1	-12.84%
Cc1cc(C(=O)NCC(c2ccccc2Cl)N2CCOCC2)on1 (stereo unspecified)	-6.198%

Compound	Percent Effect
O=C(c1csc(C2CC2)n1)N1CCCCC1Cn1cccn1 (stereo unspecified)	99.33%
Cc1nn(C)c(Cl)c1C1CCCN1C(=O)c1ccc(N(C)C)nn1 (stereo unspecified)	-10.16%
COc1ccc(CNC(=O)CCc2nnc3ccccn3c2=O)cc1	126.1%
CN(C)c1ccc(CCNC(=O)NCc2ccc(N(C)C)nc2)cc1	5.041%
O=C(NCC1CC1)c1nc2c(o1)CN(CC1CC1)C2.O=C(O)C(F)(F)F	-8.922%
CCS(=O)(=O)N1CCc2onc(COc3ccccn3)c2C1.O=C(O)C(F)(F)F	-3.121%
Cc1noc2ncc(C(=O)N(CC3CCOC3)C3CC3)cc12 (stereo unspecified)	-8.329%
CC1CCCCN1C(=O)c1ccc2c(c1)OCCCO2 (stereo unspecified)	-1.264%
Cc1ccc(C)c(OC(C)C(=O)NCCNc2cccnc2)c1 (stereo unspecified)	16.95%
NC(=O)C1CCN(C(=O)NCc2ccc3c(c2)OCCO3)CC1	2.129%
O=C1CCC(C(=O)NCc2nncn2-c2ccccc2)CN1 (stereo unspecified)	3.893%
CC(C)CN1CCN(Cc2nc3ccccc3[nH]2)[C@H]2CS(=O)(=O)C[C@H]21	-2.653%
COCCN1CC(C(=O)N(C)Cc2cc(-c3cccnc3)no2)CC1=O (stereo unspecified)	-16.5%
CN(Cc1ccsc1)C(=O)c1ccc(F)c(NS(C)(=O)=O)c1	0%
CCS(=O)(=O)N1CCOC2(COCCN(c3nccs3)C2)C1 (stereo unspecified)	11.05%
CC1=C(c2ccc(C(C)C)cc2)S(=O)(=O)N=C1N1CCc2ccccc21	127.3%
Cc1cc(C)c2nc(CN3CCC(CN)CC3)cc(O)c2c1	-3.326%
O=C(Nc1cccnc1)Nc1cccc(CN2CCC(O)CC2)c1	-1.395%
CCN(CC)C(=O)Cn1c(C)cc2nc(SC)n(CC(C)C)c(=O)c21	2.572%
Cc1cccc(CN2C[C@@H]3CN(C(=O)c4conc4C)C[C@@H]3C2=O)c1	2.313%
O=c1[nH]c(-c2ccc(F)c(F)c2)nc2c1CCNC2	-21.65%
COc1ccc(F)cc1C[S+]([O-])CC(=O)NCC(C)C (stereo unspecified)	-12.33%
Cc1nc[nH]c1C(=O)N1CC[C@@H](NC(=O)c2ccccn2)[C@H](O)C1	-7.66%

Compound	Percent Effect
Cc1ccc(NC2CCN(C(=O)CCc3ccco3)CC2)nn1	-2.742%
Cl.Fc1cccc(F)c1Cn1c(C2CCCNC2)cc2cccnc21 (stereo unspecified)	125.8%
O=C(C1CCCN(Cc2cccc(F)c2)C1)N1CCc2sccc2C1 (stereo unspecified)	1.206%
CCC(OC)C(=O)N1CCC2(CC1)c1nc[nH]c1CCN2S(C)(=O)=O (stereo unspecified)	-9.741%
CCN(Cc1ccncc1)C(=O)c1cn(CC2CCCNC2)nn1 (stereo unspecified)	-3.068%
COc1ccccc1-c1ccc(C(=O)N2C[C@H]3CC[C@@H]2CN(C)C3)cc1	3.488%
O=C(c1cccc(F)c1)N1CCc2ncc(Cn3cccn3)n2CC1	90.68%
CC(C)(C)c1oc(C(N)=O)cc1CN1CCOC(C(F)(F)F)C1 (stereo unspecified)	-3.878%
Cc1cnc(C(=O)N2C[C@H](N3CCOCC3)[C@@H]3OCCC[C@@H]32)cn1	115.1%
COc1ccc(C2(C(=O)NCc3c(C)ncc4c3CCNC4)CC2)cc1	-10.04%
Cc1cc(CN(C)Cc2csc(-c3ccc(C(C)C)cc3)n2)no1	-4.334%
O=C(c1ccccn1)N1C[C@@H]2CC[C@H](C1)N(C(=O)Cc1cccs1)C2	-18.37%
CN(C)C(=O)CO[C@H]1CN(Cc2ccc3c(c2)OCO3)[C@@H]2COC[C@H]12.O=C(O)C(F)(F)F	108%
CCNC(=O)N1CCC(NC(=O)NCCc2ccc(C)cc2C)C1 (stereo unspecified)	5.947%
CC(NC(=O)NCCNc1cccc(F)c1C#N)c1nccs1 (stereo unspecified)	-8.965%
CNC(=O)C(C)CN(C)C(=O)Nc1ccc(Cl)cc1-n1cccc1 (stereo unspecified)	0.2413%
CC(C)NC(=O)[C@@H]1CCO[C@@H]2CCN(c3ncccn3)C[C@@H]21.O=C(O)C(F)(F)F	-3.581%
Cc1noc2nc(C3CCCN(Cc4ccncc4)C3)cc(C(F)F)c12 (stereo unspecified)	102.2%
COc1cc(C(C)=O)ccc1OC12CCCN(CC1)C2 (stereo unspecified)	108.8%
